Compound activity: PubChem, Sanford-Burnham Center for Chemical Genomics
TRAIL sens C8: viability loss with TRAIL in NB7+C8 cells, primary screen, TRAIL sensitizer project, cell-based, ATPlite luminescence. inhibition (viability loss, TRAIL sensitization), % at 10 µM. actives 1% (n = 360,000);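 active = compounds causing at least 50% loss of cell viability in the single-dose screen, relative to plate controls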
CF NFkB inh: inhibitors of PAF-induced NF-kB signaling, primary screen, cell-based, GFP fluorescence, uHTS; actives 0.86% (n = 360,000); AID 588850, 2011; inhibition, % at 5 µM; KKLEB NF-kB-GFP reporter, GFP fluorescence overnight;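 active = at least 50% inhibition at 5 µM, scaled per plate between neutral and stimulator controls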;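 note: PAF is a Pseudomonas aeruginosa culture filtrate used as stimulus; plate controls were PAF-stimulated DMSO wells for no effect and unstimulated DMSO wells for full effect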
KKLEB tox: cytotoxicity in KKLEB CF airway cells, primary screen, cytotoxicity control for CF NF-kB inhibitor project, cell-based, uHTS, fluorescence assay plates | actives 0.36% (n = 360,000) | activity change (cytotoxicity), % at 5 µM | KKLEB CF airway cells viability, ATPlite luminescence, overnight; stronger effect = lower value; cells stimulated with P. aeruginosa culture filtrate | AID 602141, 2011;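 active = corrected activity change at or below -50% at 5 µM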
HIF-2a inh: HIF-2a reporter inhibitors, primary screen, luminescence, 786-0 RCC cells | 786-0 RCC cells HIF-2a reporter, luciferase luminescence, overnight | inhibition, % at 18.8 µM | actives 0.72% (n = 360,000) | AID 624352, 2012;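 active = inhibition of the luminescence signal of 40% or more relative to plate controls, in a single-dose primary screen at 18.75 µM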
PPC-1+TRAIL kill: compounds killing PPC-1 cancer cells with TRAIL present, primary screen, TRAIL potentiator project, ATPLite luminescence, uHTS; AID 1443, 2008; cell killing (% activity), % at 4 µM or 5 µM; actives 0.41% (n = 220,000); PPC-1 cells + TRAIL, ATPLite viability luminescence;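 active = cell killing above 50% in the first pass at 4 µM, then a duplicate retest at 5 µM averaging 50% or more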;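 note: plate controls were cells with TRAIL plus DMSO for no effect and medium-only wells lacking cells for full effect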
hiPSC survival: enhancers of single-cell hiPSC survival, primary screen, ATPlite luminescence. 100% = ROCK inhibitor wells, 0% = DMSO. survival enhancement, % at 20 µM. actives 0.044% (n = 360,000); in the data active = survival enhancement above about 18%;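 note: cells exposed to compounds for 16 hours before the ATP read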
Mdm2 MdmX conf: retested Mdm2-MdmX interaction blockers, confirmation, cell-based, luminescence, single concentration, set 2; inhibition, % at 8 µM; actives 99% (n = 740); SaOS-2 split-luciferase Mdm2/MdmX complementation; shares compounds with HIF-2a inh;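 active = mean inhibition of the luminescence signal across two replicates at or above 26 percent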
Target sequence (O15151 whole entry, looked up): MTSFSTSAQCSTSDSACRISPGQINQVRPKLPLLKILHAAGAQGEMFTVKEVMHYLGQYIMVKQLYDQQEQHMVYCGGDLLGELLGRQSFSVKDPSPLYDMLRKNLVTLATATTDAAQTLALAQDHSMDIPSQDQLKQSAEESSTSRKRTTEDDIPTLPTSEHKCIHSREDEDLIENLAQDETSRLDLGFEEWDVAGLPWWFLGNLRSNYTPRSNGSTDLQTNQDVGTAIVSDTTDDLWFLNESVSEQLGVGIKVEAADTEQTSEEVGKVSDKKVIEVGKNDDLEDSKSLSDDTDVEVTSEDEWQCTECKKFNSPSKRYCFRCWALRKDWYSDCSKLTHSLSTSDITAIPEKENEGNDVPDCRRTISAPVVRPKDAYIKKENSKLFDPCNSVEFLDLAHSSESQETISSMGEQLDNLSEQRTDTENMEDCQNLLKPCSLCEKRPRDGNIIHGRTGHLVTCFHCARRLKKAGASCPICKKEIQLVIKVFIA
Target sequence (Q00987 whole entry, looked up): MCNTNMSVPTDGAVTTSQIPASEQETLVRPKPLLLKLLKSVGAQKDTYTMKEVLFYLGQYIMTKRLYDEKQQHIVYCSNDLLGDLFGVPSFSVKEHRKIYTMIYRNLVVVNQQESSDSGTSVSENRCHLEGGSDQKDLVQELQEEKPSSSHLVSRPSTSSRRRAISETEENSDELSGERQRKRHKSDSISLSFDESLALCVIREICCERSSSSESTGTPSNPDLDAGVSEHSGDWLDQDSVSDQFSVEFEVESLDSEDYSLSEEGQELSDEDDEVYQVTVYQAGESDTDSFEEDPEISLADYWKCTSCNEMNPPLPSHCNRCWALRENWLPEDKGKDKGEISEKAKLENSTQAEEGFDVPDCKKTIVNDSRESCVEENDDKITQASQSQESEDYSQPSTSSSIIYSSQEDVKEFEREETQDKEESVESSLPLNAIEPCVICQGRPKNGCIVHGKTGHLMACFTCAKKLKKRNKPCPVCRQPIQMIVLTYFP
HIF-2a inh conf: HIF-2a reporter inhibitor retest, confirmation, luminescence, 786-0 RCC cells; shares compounds with HIF-2a inh; HIF-2a luciferase reporter luminescence, overnight; inhibition, % at 18.8 µM; actives 56% (n = 1,800); AID 651580, 2012;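 active = mean inhibition across four replicates of at least 40 percent at the single tested concentration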
HIF-1a counter: HIF-1a luciferase reporter signal reduction – MiaPaCa-2 cells, single concentration, counter-screen for HIF-2a inhibitor project, confirmation | shares compounds with HIF-2a inh | MiaPaCa-2 HIF-1a luciferase reporter, desferoxamine, overnight | AID 651589, 2012 | inhibition, % at 18.8 µM | actives 72% (n = 1,800);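 active = mean inhibition of the reporter signal across four replicates at the single tested dose of 50% or more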
* marks the source's active call; other numbers are inactive results; . = no result given. Shown are actives, neighbours in structure and some others; about 2.2% of the full set was active somewhere.

SMILES	TRAIL sens C8	CF NFkB inh	KKLEB tox	HIF-2a inh	PPC-1+TRAIL kill	hiPSC survival	HIF-2a inh conf	HIF-1a counter	others
COc1ccc(NC(=O)COC(=O)c2ccc(S(=O)(=O)N(C)c3ccccc3OC)cc2)cc1	-9	9	3	-12	.	1	.	.
Cc1cc(C(=O)COC(=O)C2=NNC(=O)CC2)c(C)n1-c1ccccc1	-2	-10	7	10	45	0	.	.
CCOc1ccc(N2C(=O)/C(=C/c3cc(OC)c(OC)c(OC)c3)N(CC(=O)OC)C2=S)cc1	3	34	-12	48*	24	1	30	47
CCOc1ccc(OCc2cccc(C(=O)N3CCOCC3)c2)cc1	65*	15	-11	65*	43	-3	77*	-104
O=C1CNC(=S)N1Cc1cccc(Cl)c1	-16	-39	11	12	.	2	.	.
O=C1C=CC(=O)N1c1ccc2c(c1)C(NC(=O)C(F)(F)F)c1ccccc1-2 (configuration not stated)	5	40	-9	46*	.	-5	11	17
O=[N+]([O-])c1ccc2nc(Cl)nc(-c3ccccc3)c2c1	3	-21	6	19	.	0	.	.	Mdm2 MdmX conf=101*
O=C(CCl)Nc1ccccc1Sc1ccc(Cl)cc1	95*	5	-9	34	-7	-5	.	.	Mdm2 MdmX conf=103*
COCCN(Cc1ccco1)C(=O)Cn1ncc2c(=O)oc3ccccc3c21	12	-12	7	45*	7	0	-4	18
Cc1ccc(C(=O)c2c(NC(=O)CSc3nnc(N)s3)sc3c2CCCC3)cc1	-1	-7	8	61*	-6	-1	2	63*
CCCc1cc(=O)[nH]c(SCC(=O)NC(=O)OCC)n1	5	-16	-2	-2	-18	-1	.	.
Cn1c(Oc2ccc(F)cc2)c(C=O)c2ccccc21	-7	34	-15	22	5	-1	.	.
COc1ccc(-c2oc3ncnc(NCCN4CCOCC4)c3c2-c2ccc(OC)cc2)cc1	9	36	-31	47*	9	-1	30	90*
COc1ccc(-n2c(C)c([N+](=O)[O-])c3ccc(O)c(CN(C)C)c32)cc1	25	79*	-23	15	36	0	.	.	Mdm2 MdmX conf=94*
Cc1c(C(=O)NCCC2=CCCCC2)sc2ncnc(N3CCCCC3C)c12 (configuration not stated)	7	3	-20	16	.	0	.	.
O=C(c1cc(-c2ccco2)nc2ccccc12)N1CCCC(C(F)(F)F)C1 (configuration not stated)	-7	14	-16	6	.	0	.	.
COC(=O)CSc1cccc2c1C(=O)CC2c1ccccc1 (configuration not stated)	-16	6	-5	21	.	0	.	.
CCc1nnc(NC(=O)c2nc(S(=O)(=O)Cc3ccc(C)cc3)ncc2Cl)s1	95*	94*	-82*	50*	.	0	63*	108*	Mdm2 MdmX conf=103*
Cc1[nH]n(-c2ccccc2)c(=O)c1N=Nc1ccc2c(c1)OCCO2	13	-2	-1	-311	1	-1	.	.
CC[C@@]1(c2ccccc2OC)C(=O)N(C(=O)OC)N1C(=O)OC	17	36	-21	16	.	-2	.	.
CCc1ccc(NC(=O)COc2ccc(/C=C(/C#N)c3nc4ccccc4[nH]3)cc2OC)cc1	25	2	-4	-1	33	-3	.	.	Mdm2 MdmX conf=89*
Cc1cc([N+](=O)[O-])nn1CC(=O)NCc1ccco1	4	-3	14	12	5	1	.	.
CN(C(=O)COC(=O)c1ccccc1SCC(=O)N1CCCC1)C1(C#N)CCCCC1	1	-28	9	-13	.	-1	.	.
Cc1ccc(NC(=O)CSC2=NN3CCCC(=O)N=C3S2)cc1Cl	9	0	5	-5	.	-1	.	.
CN(Cc1ccccc1)c1cc2c(c3c1ccn3C)C1CCC2O1 (configuration not stated)	4	7	0	-5	.	-1	.	.
SMILES	TRAIL sens C8	CF NFkB inh	KKLEB tox	HIF-2a inh	PPC-1+TRAIL kill	hiPSC survival	HIF-2a inh conf	HIF-1a counter	others
CC(=O)Nc1ccc(Nc2nc(C)c([N+](=O)[O-])c(N(C)c3ccccc3)n2)cc1	2	1	-6	81*	-5	0	92*	93*
Cc1cc(C(=O)CN2C(=O)c3ccccc3S2(=O)=O)c(C)n1C(C)C	27	8	-3	76*	.	-5	86*	82*
O=c1[nH]c(=O)n(Cc2ccc(Oc3ccccc3)cc2)cc1Br	-8	-35	-8	22	.	0	.	.
CCCCCCCCN1C(=O)[C@H](CC(=O)NCc2cccs2)C[C@@]2(C(=O)OC)CCCCC=C12	7	.	.	-13	.	-1	.	.
CCOC(=O)c1cccc(COC(=O)c2cccc(-c3nnc(-c4ccccc4)o3)c2)c1	-2	7	-2	47*	11	0	51*	-65
CCOC(=O)C(C)(C)Sc1ncnc2nc[nH]c12	16	5	-10	-7	-10	-1	.	.
c1ccc(-n2nnnc2Sc2ncnc3sc4c(c23)CCCC4)cc1	5	82*	-52*	41*	18	-1	15	62*
CNC(=O)c1ccc(NC(=O)Cc2ccc(S(=O)(=O)N3CCOCC3)s2)cc1	10	8	-1	9	.	0	.	.
CCOC(=O)N1CCN(c2ncnc3scc(-c4ccc(Cl)cc4)c23)CC1	5	29	-10	1	.	0	.	.
C=C1C(=O)[C@@]23[C@H](O)C[C@@H]4C(C)(C)CC[C@H](O)[C@@]4(C)[C@@H]2CC[C@@H]1[C@H]3O	16	95*	-32	91*	3	-6	94*	107*
O=C1/C(=C/c2ccccc2[N+](=O)[O-])COc2ccccc21	-24	86*	-71*	61*	8	-1	-104	103*
